Results: PubChem BioAssay (Tox21)
A number with no mark means an inactive call. Results filed as inconclusive are left out. A call without a number means that no potency is given here. The source made the active and inactive calls. Unless noted, calls come from the whole dose curve.

How the values were obtained:
[1] = Nuclear factor erythroid 2-related factor 2/antioxidant responsive element (Nrf2/ARE) small molecule agonists: luciferase reporter gene qHTS assay in human keratinocytes (AID 1919969); details: KeratinoSens HaCaT ARE-luciferase, luminescence, 24 h; series mostly up to 92.4 µM; note: nearly all actives have a fitted effect of over 35% in size; note: potency is the fitted concentration of half-maximal effect
[2] = molecular target: Gonadotropin-releasing hormone receptor (Homo sapiens) (UniProt P30968); assay: Human gonadotropin-releasing hormone receptor (GnRHR) small molecule agonists, calcium flux assay in GnRHR-HEK293 cells (AID 1920063); details: calcium flux fluorescence, agonist mode; series mostly up to 57.6 µM; note: nearly all actives have a fitted effect of over 35% in size; note: potency is the fitted concentration of half-maximal effect
Summary of the method: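 HEK293 cells stably expressing human GnRHR were plated 18 h at 37 °C, loaded with calcium dye 1 h at 37 °C, then given compound in agonist mode; fluorescence (Ex/Em 480/540) read kinetically for 3 min at 1 s intervals.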

[3] = molecular target: KiSS-1 receptor (Homo sapiens) (UniProt Q969F8); assay: Human kisspeptin (KISS1R) small molecule agonists, calcium flux assay in KISS1R-HEK293 cells (AID 1920064; active = well fitted activation curve with a large enough effect in the repeat runs); details: KISS1R-HEK293, calcium flux fluorescence, agonist; series mostly up to 76.8 µM
Summary of the method: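 HEK293 cells stably expressing human KISS1R were plated 18 h at 37 °C, loaded with calcium dye for 1 h at 37 °C, then given compound by pin tool. Fluorescence (Ex/Em 480/540) was read kinetically for 3 min.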

[4] = p53 small molecule agonists, cell-based qHTS assay with human liver microsomes: qHTS cell viability counter screen (AID 1963579); details: p53RE-bla HCT-116 viability, ATP luminescence, 16 h, HLM; series mostly up to 66 µM; note: nearly all actives have a fitted effect of over 45% in size; note: potency is the fitted concentration of half-maximal effect
Summary of the method: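 p53RE-bla cells, 4,000/well, dosed 5 hours after plating, with human liver microsomes (0.5 mg/mL final) plus NADPH (0.5 mg/mL final), 16 hours at 37 C. Viability read as CellTiter-Glo luminescence after 30 min at room temperature.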

[5] = p53 small molecule agonists, cell-based qHTS assay with rat liver microsomes: qHTS cell viability counter screen (AID 1963580); details: p53RE-bla HCT-116 + rat microsomes, ATP viability, 16 h; series mostly up to 66 µM; note: nearly all actives have a fitted effect of over 45% in size
Summary of the method: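 Intracellular ATP, by CellTiter-Glo luminescence, defines viability. HCT-116 p53RE-bla cells, 4,000 per well, were compound-treated in the presence of rat liver microsomes and NADPH for 16 h at 37 C.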

[6] = p53 small molecule agonists, cell-based qHTS assay (AID 1963582; active = well fitted activation curve with a large enough effect in the signal ratio in the repeat runs, not every such curve was filed as active; the % refers to the signal ratio); details: HCT-116 p53RE-bla reporter, beta-lactamase FRET ratio, 16 h; series mostly up to 66 µM
Summary of the method: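 p53RE-bla beta-lactamase reporter cells rested 5 h at 37 C/5% CO2, then received compounds in DMSO by pin transfer and were incubated 16 h at 37 C. LiveBLAzer B/G FRET substrate was loaded for 2 h at room temperature before fluorescence reading.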

[7] = molecular target: 5-hydroxytryptamine receptor 2A (Homo sapiens) (UniProt P28223); assay: 5-hydroxytryptamine receptor 2A (HTR2A) small molecule antagonists, cell-based qHTS assay (AID 1963586); details: HTR2A-CHO cells, DOI-induced calcium flux, fluorescence; series mostly up to 61.5 µM; note: nearly all actives have a fitted effect of over 45% in size
Summary of the method: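 Antagonist-mode intracellular calcium assay: DOI (4 nM) added after 5 min compound pre-incubation at room temperature to dye-loaded HTR2A-CHO cells. Fluorescence followed for 3 min, sampled every second.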

[8] = molecular target: 5-hydroxytryptamine receptor 2A (Homo sapiens) (UniProt P28223); assay: 5-hydroxytryptamine receptor 2A (HTR2A) small molecule agonists, cell-based qHTS assay (AID 1963587); details: HTR2A-CHO cells, calcium flux fluorescence, agonist mode; series mostly up to 76.8 µM; note: nearly all actives have a fitted effect of over 30% in size; note: potency is the fitted concentration of half-maximal effect
Summary of the method: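 Kinetic calcium-flux fluorescence (2 min, 1 sec intervals) after compound addition in agonist mode. HTR2A-CHO cells were cultured 18 h, then dye-loaded 1 h at 37 C.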

[9] = molecular target: Muscarinic acetylcholine receptor M1 (Homo sapiens) (UniProt P11229); assay: Cholinergic receptor muscarinic 1 (CHRM1) small molecule antagonists, cell-based qHTS assay (AID 1963588); details: CHRM1-CHO antagonist mode, calcium flux fluorescence; series mostly up to 61.5 µM; note: nearly all actives have a fitted effect of over 40% in size; note: potency is the fitted concentration of half-maximal effect
Summary of the method: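 CHRM1-CHO calcium-flux assay, antagonist mode. Cells were seeded 18 h, dye-loaded 1 h at 37 C and given compound for 5 min at RT, then acetylcholine was added at 50nM. FDSS fluorescence was read 3 min; 15 concentrations, three runs.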

[10] = molecular target: Muscarinic acetylcholine receptor M1 (Homo sapiens) (UniProt P11229); assay: Cholinergic receptor muscarinic 1 (CHRM1) small molecule agonists, cell-based qHTS assay (AID 1963589); details: CHRM1-CHO cells, agonist mode, calcium flux fluorescence; series mostly up to 76.8 µM; note: nearly all actives have a fitted effect of over 35% in size
Summary of the method: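 CHO cells stably expressing human CHRM1, seeded 18 h at 37 C/5% CO2, dye-loaded 1 h at 37 C, then given compound in agonist mode; intracellular calcium fluorescence read kinetically at 1 s intervals. Fifteen concentrations, three independent runs.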

[11] = molecular target: D(2) dopamine receptor (Homo sapiens) (UniProt P14416); assay: Dopamine D2 receptor (DRD2) small molecule agonists, cell-based qHTS assay (AID 1963594); details: HEK293-DRD2 cAMP HTRF, agonist mode, 30 min; series mostly up to 92.4 µM; note: nearly all actives have a fitted effect of over 35% in size
Summary of the method: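 cAMP accumulation in DRD2-HEK293 cells measured by HTRF after 1 h detection; compounds added 10 min before NKH477 (200nM […]) forskolin-analogue stimulation, 30 min at room temperature, with Ro20-1724 present at 0.1 mM final.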

[12] = molecular target: D(2) dopamine receptor (Homo sapiens) (UniProt P14416); assay: Dopamine D2 receptor (DRD2) small molecule antagonists, cell-based qHTS assay (AID 1963595; active = well fitted inhibition curve with a large enough effect in the signal ratio in the repeat runs, with a control signal flat; the % refers to the signal ratio); details: HEK293-DRD2 cAMP HTRF antagonist mode; series mostly up to 92.4 µM
Summary of the method: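 Stable D2 receptor HEK293 line, 24 h after seeding. Compound preincubated 10 min, then quinpirole (12 nM) with forskolin analogue NKH477 (200 nM), 30 min, room temperature. Detection by time-resolved FRET of cAMP.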

[13] = G protein-coupled receptor (GPCR) small molecule agonists, calcium flux assay: HEK293 wild type cell line counter screen (AID 1920065); details: HEK293 WT calcium flux, fluorescence, agonist mode; series mostly up to 57.6 µM
Summary of the method: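 Cells were plated and cultured 18 h at 37 C/5% CO2, then loaded with calcium dye for 1 h at 37 C. Compounds in DMSO were pin-transferred in agonist mode, and fluorescence (Ex/Em 480/540) was read kinetically for 3 min at 1 s intervals.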

[14] = p53 small molecule agonists, cell-based qHTS assay with human liver microsomes (AID 1963577); details: HCT-116 p53RE-bla with human liver microsomes, ratio, 16 h; series mostly up to 66 µM
Summary of the method: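 p53RE-bla cells, 4,000/well, compound added after 5 h, with human liver microsomes 0.5 mg/mL and NADPH 0.5 mg/mL final; 16 h at 37 C, then LiveBLAzer 2 h RT, fluorescence.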

[15] = p53 small molecule agonists, cell-based qHTS assay with rat liver microsomes (AID 1963578); details: HCT-116 p53RE-bla, beta-lactamase ratio, 16 h; series mostly up to 66 µM
Summary of the method: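 p53RE-bla cells, 4,000/well, pre-incubated 5 h, then given compounds plus rat liver microsomes (0.5 mg/mL final) and NADPH (0.5 mg/mL final). Incubation 16 h at 37 C; beta-lactamase reporter read by LiveBLAzer fluorescence after 2 h at room temperature.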

[16] = p53 small molecule agonists, cell-based qHTS assay: qHTS cell viability counter screen (AID 1963581); details: p53RE-bla HCT-116 viability, ATP luminescence, 16 h; series mostly up to 66 µM; note: nearly all actives have a fitted effect of over 45% in size
Summary of the method: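 p53RE-bla HCT-116 cells were exposed to compounds for 16 h at 37 C; after the beta-lactamase FRET read in the same wells, CellTiter-Glo was added and luminescence (intracellular ATP) read after 30 min at room temperature.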

[17] = cAMP Responsive Elements (CRE) small molecule agonists, cell-based qHTS assay (AID 1963590); details: CRE-bla HEK293T, beta-lactamase FRET ratio, 3 h; series mostly up to 92.4 µM
Summary of the method: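 CRE-bla HEK 293T cells in DMEM with 10% dialyzed FBS, NEAA, pyruvate and 25 mM HEPES were plated 18 h at 37 C/5% CO2, then exposed to compounds in DMSO for 3 h before LiveBLAzer B/G FRET substrate addition.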

[18] = cAMP Responsive Elements (CRE) small molecule antagonists, cell-based qHTS assay (AID 1963591; active = well fitted inhibition curve with a large enough effect in the signal ratio in the repeat runs, not every such curve was filed as active; the % refers to the signal ratio); details: CRE-bla HEK293T, beta-lactamase FRET ratio; series mostly up to 92.4 µM
Summary of the method: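 CRE-bla HEK293T cells were plated 18 h at 37 °C/5% CO2, pinned with compound in DMSO, then stimulated with NKH477 at 0.25 uM final for 3 h. LiveBLAzer B/G FRET substrate was added and plates incubated 2 h at room temperature.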

[19] = molecular target: Beta-2 adrenergic receptor (Homo sapiens) (UniProt P07550); assay: Adrenergic beta2 receptor (ADRB2) small molecule antagonists, cell-based qHTS assay (AID 1963592); details: CHO-ADRB2 cells, isoproterenol-stimulated cAMP HTRF ratio, 0.5 h; series mostly up to 92.4 µM; note: nearly all actives have a fitted effect of over 50% in size
Summary of the method: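 Cells (CHO, stable ADRB2 overexpression) incubated 18-20hr at 37C; compounds added from DMSO; agonist mix (1nM isoproterenol, 100uM IBMX, 25uM Ro-20-1724) added; 0.5hr RT; d2-cAMP and anti-cAMP-cryptate added; 1hr RT; 665/615 nm read.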

[20] = molecular target: Beta-2 adrenergic receptor (Homo sapiens) (UniProt P07550); assay: Adrenergic beta2 receptor (ADRB2) small molecule agonists, cell-based qHTS assay (AID 1963593); details: CHO-ADRB2 cells, cAMP HTRF, 30 min; series mostly up to 92.4 µM;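 note: CHO cells stably overexpressing human ADRB2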
Summary of the method: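 CHO cells stably over-expressing ADRB2 were plated overnight at 37C, then dosed with compounds plus a stimulation mix containing 100uM IBMX and 25uM Ro-20-1724 for 0.5hr at room temperature. cAMP was measured by HTRF competition, 1hr.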

Chain of 5-hydroxytryptamine receptor 2A (Homo sapiens) (P28223 whole entry, looked up): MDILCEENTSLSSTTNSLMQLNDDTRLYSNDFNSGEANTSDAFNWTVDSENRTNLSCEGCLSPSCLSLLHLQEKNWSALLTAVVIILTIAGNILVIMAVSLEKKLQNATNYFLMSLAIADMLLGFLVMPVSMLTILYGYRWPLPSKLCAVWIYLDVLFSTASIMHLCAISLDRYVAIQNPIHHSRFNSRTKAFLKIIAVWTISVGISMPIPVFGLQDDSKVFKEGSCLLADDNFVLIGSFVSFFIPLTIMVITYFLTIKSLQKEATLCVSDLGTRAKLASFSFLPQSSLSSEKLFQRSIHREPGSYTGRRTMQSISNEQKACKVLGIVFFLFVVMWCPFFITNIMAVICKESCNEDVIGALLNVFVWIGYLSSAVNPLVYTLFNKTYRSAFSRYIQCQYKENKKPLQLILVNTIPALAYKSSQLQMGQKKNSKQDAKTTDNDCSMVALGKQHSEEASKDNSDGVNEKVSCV
Chain of Beta-2 adrenergic receptor (Homo sapiens) (P07550 whole entry, looked up): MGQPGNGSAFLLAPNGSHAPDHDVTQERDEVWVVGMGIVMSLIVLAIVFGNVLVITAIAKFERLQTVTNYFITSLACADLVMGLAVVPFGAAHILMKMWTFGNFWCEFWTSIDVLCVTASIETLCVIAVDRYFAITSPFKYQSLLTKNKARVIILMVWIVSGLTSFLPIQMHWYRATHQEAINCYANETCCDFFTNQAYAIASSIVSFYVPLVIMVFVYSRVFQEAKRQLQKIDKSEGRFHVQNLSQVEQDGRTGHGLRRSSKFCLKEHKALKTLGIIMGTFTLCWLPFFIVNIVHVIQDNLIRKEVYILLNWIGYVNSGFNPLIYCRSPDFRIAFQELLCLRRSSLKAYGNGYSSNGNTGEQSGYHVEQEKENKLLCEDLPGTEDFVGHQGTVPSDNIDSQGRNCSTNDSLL
Chain of Muscarinic acetylcholine receptor M1 (Homo sapiens) (P11229 whole entry, looked up): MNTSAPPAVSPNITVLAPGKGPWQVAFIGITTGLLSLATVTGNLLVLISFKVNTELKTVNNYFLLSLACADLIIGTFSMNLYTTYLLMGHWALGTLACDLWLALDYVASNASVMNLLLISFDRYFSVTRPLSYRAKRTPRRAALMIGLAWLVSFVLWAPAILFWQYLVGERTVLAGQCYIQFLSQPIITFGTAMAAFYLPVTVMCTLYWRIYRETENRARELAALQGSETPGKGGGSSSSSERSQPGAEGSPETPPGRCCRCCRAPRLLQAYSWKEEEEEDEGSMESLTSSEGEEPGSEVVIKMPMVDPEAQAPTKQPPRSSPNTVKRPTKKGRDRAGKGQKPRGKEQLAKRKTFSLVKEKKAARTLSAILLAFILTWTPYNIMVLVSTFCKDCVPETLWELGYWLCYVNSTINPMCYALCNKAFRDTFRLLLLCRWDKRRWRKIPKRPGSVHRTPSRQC
Chain of D(2) dopamine receptor (Homo sapiens) (P14416 whole entry, looked up): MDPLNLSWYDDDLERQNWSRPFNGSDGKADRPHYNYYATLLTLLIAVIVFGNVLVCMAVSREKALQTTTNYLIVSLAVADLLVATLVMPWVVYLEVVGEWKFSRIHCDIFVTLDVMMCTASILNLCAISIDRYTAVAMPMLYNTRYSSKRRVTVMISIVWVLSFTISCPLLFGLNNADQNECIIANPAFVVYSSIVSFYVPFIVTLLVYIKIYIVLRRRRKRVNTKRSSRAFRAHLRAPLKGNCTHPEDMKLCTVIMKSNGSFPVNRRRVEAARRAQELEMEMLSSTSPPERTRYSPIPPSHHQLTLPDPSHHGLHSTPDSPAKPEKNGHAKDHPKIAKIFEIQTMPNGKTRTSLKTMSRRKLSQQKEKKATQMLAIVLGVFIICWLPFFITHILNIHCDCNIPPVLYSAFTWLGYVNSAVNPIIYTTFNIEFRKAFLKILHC
Chain of KiSS-1 receptor (Homo sapiens) (Q969F8 whole entry, looked up): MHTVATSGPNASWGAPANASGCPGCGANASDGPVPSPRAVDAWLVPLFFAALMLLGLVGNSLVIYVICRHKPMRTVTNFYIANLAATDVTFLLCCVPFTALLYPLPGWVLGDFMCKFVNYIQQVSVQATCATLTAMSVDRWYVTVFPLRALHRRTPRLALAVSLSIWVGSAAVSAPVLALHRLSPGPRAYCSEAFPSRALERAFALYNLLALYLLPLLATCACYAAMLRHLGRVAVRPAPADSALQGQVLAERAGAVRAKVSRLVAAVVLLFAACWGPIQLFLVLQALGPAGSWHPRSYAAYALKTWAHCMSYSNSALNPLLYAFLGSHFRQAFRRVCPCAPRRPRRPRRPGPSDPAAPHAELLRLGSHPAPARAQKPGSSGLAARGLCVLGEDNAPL
Chain of Gonadotropin-releasing hormone receptor (Homo sapiens) (P30968 whole entry, looked up): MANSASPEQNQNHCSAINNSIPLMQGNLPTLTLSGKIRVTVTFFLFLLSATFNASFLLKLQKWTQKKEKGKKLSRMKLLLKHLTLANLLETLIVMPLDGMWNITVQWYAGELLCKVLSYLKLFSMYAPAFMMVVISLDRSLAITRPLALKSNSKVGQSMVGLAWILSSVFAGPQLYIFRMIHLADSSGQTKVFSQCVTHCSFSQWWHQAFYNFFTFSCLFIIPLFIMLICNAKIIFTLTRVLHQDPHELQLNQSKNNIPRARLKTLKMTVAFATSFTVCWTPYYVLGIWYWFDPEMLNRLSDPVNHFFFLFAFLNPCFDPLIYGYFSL

SMILES	Potency [1]	Potency [2]	Potency [3]	Potency [4]	Potency [5]	Potency [6]	Potency [7]	Potency [8]	Potency [9]	Potency [10]	Potency [11]	Potency [12]	Potency [13]	Potency [14]	Potency [15]	Potency [16]	Potency [17]	Potency [18]	Potency [19]	Potency [20]
CCOC(=O)COc1ccc2c(C)c(CCN(CC)CC)c(=O)oc2c1Cl	inactive	inactive	inactive	inactive	inactive	inactive	inactive	inactive	2.59 µM (active)	inactive	inactive	inactive								
COC(=O)NCCC[Si](OC)(OC)OC	54.5 µM (active)		inactive	20.4 µM (active)	inactive	inactive	inactive	inactive	inactive	inactive	inactive	inactive	inactive	inactive	inactive	inactive	inactive	inactive		
CCCCCCCCCCCCOCCOS(=O)(=O)O	inactive	38.9 µM (active)			inactive	inactive			inactive	inactive	inactive	inactive	inactive	inactive	inactive				inactive	inactive
CCc1nn(CCCN2CCN(c3cccc(Cl)c3)CC2)c(=O)n1CCOc1ccccc1	inactive	inactive			inactive	inactive					inactive		inactive	inactive	inactive	inactive				
CN1CCC(Nc2ncc3ncnc(Nc4ccc(F)c(Cl)c4)c3n2)CC1	inactive	inactive	inactive	inactive	inactive		inactive		8.18 µM (active)	inactive	inactive	inactive							inactive	
CCCCCCCCCCCCCCOS(=O)(=O)O	inactive	inactive		inactive	inactive	inactive		43.6 µM (active)	inactive	inactive	inactive		inactive	inactive			inactive	inactive	inactive	inactive
CCc1oc2ccccc2c1C(=O)c1cc(Br)c(O)c(Br)c1	inactive	inactive	inactive		inactive						inactive	inactive				inactive	inactive	inactive	inactive	
